Bioassay records as filed in PubChem.
The list is not random: actives were taken first. Their share in the collection is about 13%.
WT yeast gro inh: growth inhibition of WT strain, primary screen, mitochondrial fusion inhibitor project, WT and mutant strains, chemical genetic. mitochondrial fusion phenotypic screen. inhibition, % at 10 µM. 2.1% of 190,000 active. AID 1362, 2008; in the data active = inhibition above about 58%; tested in S. cerevisiae
L major viab: Leishmania major promastigote growth inhibition, primary screen; inhibition, % at 10 µM; 9% of 200,000 active; Leishmania major promastigotes, resazurin fluorescence viability; in the data active = inhibition above about 50%;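 also: promastigotes grown with compound for 44 hours at 28 °C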
RAM inhibit: inhibitors of the yeast RAM network, primary screen, dse1pr::URA3 reporter, 5-FOA selection; S. cerevisiae dse1pr::URA3 reporter, 5-FOA growth OD615, 2 d; analog-sensitive cbk1-as2 kinase mutant strain; inhibition, % at 50 µM; 1.8% of 190,000 active; AID 868, 2007;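 active = inhibition above a set limit, 3 SD over mean compound inhibition, cut at about 8.4% in these data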;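 also: 0% = DMSO-only wells with no growth and 100% = 10 µM 1-NA-PP1 full growth; inhibition rescues growth on 5-FOA so higher OD means more RAM inhibition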
CHOP inh: inhibitors of CHOP promoter induction, primary screen, cell-based, unfolded protein response, luciferase reporter. CHO-K1 CHOP-promoter luciferase, tunicamycin-induced, 15-18 h. inhibition, % at 10 µM. 3.8% of 220,000 active;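 active = compounds that reduced the stress-induced luciferase reporter signal by more than about 70% of percent inhibition, limit read from the data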;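 also: 0% = tunicamycin plus vehicle and 100% = wells without tunicamycin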
An asterisk follows results filed as active; x = not tested or not shown.

SMILES | WT yeast gro inh | L major viab | RAM inhibit | CHOP inh
CCCOC(=O)/C(=C\c1ccc([N+](=O)[O-])o1)NC(=O)c1ccccc1 | 1 | 96* | 4 | 36
COc1ccc(-c2nnc(NC(=O)c3ccc(F)cc3)o2)cc1 | 66 | 98* | 1 | 12
Cc1ccc(Cn2c(=S)[nH]c3ccc(N4CCOCC4)cc3c2=O)o1 | 0 | -10 | 1 | -127
N#Cc1cc(-c2ccccc2)nc(N2CCNCC2)n1 | x | x | x | 8
Cc1cccc(N=C2NC(=O)S/C2=C\c2ccco2)c1 | 22 | 7 | 8 | 72*
N#C/C(=C\c1c(Cl)cccc1Cl)c1nc2ccccc2[nH]1 | x | x | x | 3
CCC(C)NCCOCCOc1ccc(F)cc1 (stereo unspecified) | 13 | 95* | 0 | 8
CCc1ccccc1N(CC)C(=O)CCc1nc(-c2ccc(C)cc2)no1 | 72* | 20 | 2 | 60
NNc1ccc(Cc2ccc(Cl)cc2Cl)nn1 | 3 | 91* | 0 | 19
O=C(Cc1ccccc1)NNC1=NS(=O)(=O)c2ccccc21 | -10 | -8 | 0 | 10
COc1ccc(-c2cc(C(=O)NNC3=NCCC3)c3c(C)nn(-c4ccccc4)c3n2)cc1 | -19 | 15 | 0 | 27
Cc1ccc(-c2noc(CCC(=O)NCC3CCCO3)n2)cc1 (stereo unspecified) | -12 | -3 | 3 | 30
Cc1ccc(C2C3=C(CCCC3=O)N=C3c4ccccc4C(=O)C32)cc1 (stereo unspecified) | -11 | 67* | 4 | 28
COc1ccc(-c2nc3ccccc3s2)cc1 | 28 | 0 | 2 | 62
CC1CCCC(NC(=O)CCCn2c(=S)[nH]c3ccccc3c2=O)C1C (stereo unspecified) | 12 | 9 | 9.0* | 10
CC(C)(C)c1ccccc1OCC(=O)NCCC(=O)O | 0 | 99* | 0 | -11
CCOC(=O)C1=C(C)OC(N)=C(C#N)C1c1cc2ccccc2nc1N1CCCCC1 (stereo unspecified) | 10 | 86* | 1 | 8
COc1ccc(-c2cc(C(=O)Nc3nc4ccccc4s3)c3ccccc3n2)cc1OC | 24 | 98* | 3 | 10
O=C(Nc1nccs1)c1cccc(NC(=O)C(F)(F)F)c1 | x | x | x | -16
Cc1ccc(C)c(S(=O)(=O)Nc2ccccc2C(=O)Nc2cc(C)on2)c1 | 10 | 35 | 1 | -4
CC1(C)CC(N2CCN(c3ccccc3)CC2)=CC(=[N+]2CCCC2)C1 | 6 | 99* | 2 | 29
COC(=O)c1cccc(CSc2nnc(C)s2)c1 | -12 | -1 | 0 | -12
COc1cc(C(=O)Nc2c(C)cc(C)cc2C)c([N+](=O)[O-])cc1OC | -13 | 1 | 2 | -1
CCCCOc1ccc(C(=O)NCC2(c3ccc(OC)cc3)CCOCC2)cc1 | 8 | 44 | 2 | 13
CC(C)(O)P(=O)(O)CCc1ccccc1 | x | x | x | -7
SMILES | WT yeast gro inh | L major viab | RAM inhibit | CHOP inh
Cc1cc(C)c2nc(N3CCCC(C(=O)N4CCN(c5ncccn5)CC4)C3)sc2c1 (stereo unspecified) | 67* | 3 | -2 | 40
O=C(Nc1ccc(N2CCOCC2)c(Cl)c1)c1ccc([N+](=O)[O-])o1 | 19 | 100* | 5 | -50
CC(Oc1ccc(Cl)cc1Cl)c1nc(-c2ccc(NC(=O)c3cccnc3)cc2)no1 (stereo unspecified) | 37 | 95* | 3 | 47
CCCc1cc(=O)[nH]c(Nc2ccc(OC)c(Cl)c2)n1 | -6 | 22 | 2 | 78*
Cc1cc2nc(-c3ccc4c(c3)CCC4)ccn2n1 | 25 | 13 | 0 | 57
O=C(Nc1cccnc1)c1cccs1 | -11 | -3 | 0 | 5
O=C(CNC(=O)c1ccco1)OCC(=O)c1ccc(Cl)cc1Cl | -2 | -20 | 2 | -4
Cc1cccc(S(=O)(=O)NC(Cc2c[nH]c3ccccc23)C(=O)O)c1 (stereo unspecified) | -3 | -5 | 1 | 16
S=c1[nH]nc(Cc2ccc(Br)cc2)n1/N=C/c1ccc(Cl)cc1 | 93* | -5 | 8 | -12
CC(C)CC(=O)CC1(O)C(=O)Nc2ccccc21 (stereo unspecified) | -10 | -4 | 1 | 6
Cc1cc(C)cc(N(CC(=O)N/N=C/c2ccncc2)S(=O)(=O)c2ccccc2)c1 | -13 | 75* | 1 | 17
C=CCn1c(COc2ccc(Cl)cc2)nnc1SCc1ccc(C#N)cc1 | 8 | 58* | 1 | 29
CC(NC(=O)c1ccc(F)cc1)c1ccc(F)cc1 (stereo unspecified) | -14 | 56* | 1 | 5
CCOc1cc(/C=C2\C(=O)N(c3nc(-c4ccc(Br)cc4)cs3)N=C2c2ccccc2)ccc1O | 1 | 100* | 4 | -41
CC1=NN(c2ccccc2)C(=O)C1N=Nc1ccc(C)cc1 (stereo unspecified) | 7 | -1 | 5 | 0
Clc1ccc(C2=Nn3c(Cn4nnc5ccccc54)nnc3SC2)cc1 | x | x | x | 20
Cc1cc(C)c(S(=O)(=O)Cc2ccccc2)c(=O)[nH]1 | 12 | -5 | 0 | 20
CCC1CCCCN1c1ccc([N+](=O)[O-])cc1/C=N/NC(=O)Cn1c2ccccc2c(=O)c2ccccc21 (stereo unspecified) | -6 | 51* | 7 | 43
CCCCN(C)CCCNC(=O)c1cn(CC)c2ccc(S(=O)(=O)N3CCc4ccccc4C3)cc2c1=O | 4 | 99* | -1 | 26
Cc1ccc(NC(=O)Nc2ccno2)cc1 | x | x | x | 15
NC(=O)C1(N2CCCCC2)CCN(CC(=O)Nc2ccccc2Sc2ccccc2)CC1 | 8 | -2 | 1 | -28
CC(=O)c1cc(C(=O)N2CCc3c([nH]c4ccccc34)C2C2CCCCC2)[nH]n1 (stereo unspecified) | 7 | 6 | 0 | 11
CCN(CC)S(=O)(=O)c1ccc(OC)c(NC(=O)c2cc(C)on2)c1 | 1 | 9 | 3 | 1
CC[C@H](C)[C@@H](NC(=O)O[C@@H]1C(=O)c2cc(OC)ccc2O[C@H]1c1ccc(OC)c(Br)c1)C(=O)OC | 16 | 4 | 3 | 24
COc1ccc(OC)c(-c2cnc(OC(C)(C)C)nc2OC(C)(C)C)c1 | 51 | 16 | 0 | 36
SMILES | WT yeast gro inh | L major viab | RAM inhibit | CHOP inh
Cc1ccc(NC(=O)COc2ccc3oc4c(c3c2)CCCC4)nc1 | 21 | -4 | 3 | 76*
COc1cc(C=NCC2OCCc3ccccc32)cc(OC)c1 (stereo unspecified) | -1 | -5 | 1 | 11
COc1cccc(N2CCN(Cc3cccnc3)CC2)c1 | -5 | 41 | 0 | 17
O=C(Cc1ccc(Cl)cc1)N/N=C/c1c(Cl)cccc1Cl | 20 | 72* | 2 | 32
O=C(c1ccccc1)N1CCN2C(=O)c3ccccc3C12c1ccc(Cl)cc1 (stereo unspecified) | -9 | 76* | 1 | -66
Cc1[nH]c2ccc(F)cc2c1CCN(Cc1ccncc1)C(=S)Nc1ccc(F)cc1 | -36 | 99* | 1 | 9
